Test results reported in PubChem BioAssay AID720708 (National Center for Advancing Translational Sciences (NCATS), 2013).
The campaign covered roughly 360,000 compounds. About 660 (0.18%) were called active. Roughly 2% stayed inconclusive and do not appear here. Calls follow the shape of the dose curve; as a rule, active = well fitted inhibition curve with a large enough effect; inconclusive = small, poorly fitted or top-dose-only effect; inactive = no such curve, though single readings can be large or run the other way. What follows is part of a selection rich in actives, with near analogues and random picks from the rest.

molecular target: Rap guanine nucleotide exchange factor 4 (Homo sapiens) (UniProt Q8WZA2); experiment: qHTS for Antagonist of cAMP-regulated guanine nucleotide exchange factor 2 (EPAC2): primary screen; conditions: EPAC2 GEF exchange of Rap1B-BODIPY-GDP, fluorescence; series mostly up to 114 µM; also: nearly all actives have a fitted effect of over 45% in size
Sequence (Q8WZA2 whole entry, looked up): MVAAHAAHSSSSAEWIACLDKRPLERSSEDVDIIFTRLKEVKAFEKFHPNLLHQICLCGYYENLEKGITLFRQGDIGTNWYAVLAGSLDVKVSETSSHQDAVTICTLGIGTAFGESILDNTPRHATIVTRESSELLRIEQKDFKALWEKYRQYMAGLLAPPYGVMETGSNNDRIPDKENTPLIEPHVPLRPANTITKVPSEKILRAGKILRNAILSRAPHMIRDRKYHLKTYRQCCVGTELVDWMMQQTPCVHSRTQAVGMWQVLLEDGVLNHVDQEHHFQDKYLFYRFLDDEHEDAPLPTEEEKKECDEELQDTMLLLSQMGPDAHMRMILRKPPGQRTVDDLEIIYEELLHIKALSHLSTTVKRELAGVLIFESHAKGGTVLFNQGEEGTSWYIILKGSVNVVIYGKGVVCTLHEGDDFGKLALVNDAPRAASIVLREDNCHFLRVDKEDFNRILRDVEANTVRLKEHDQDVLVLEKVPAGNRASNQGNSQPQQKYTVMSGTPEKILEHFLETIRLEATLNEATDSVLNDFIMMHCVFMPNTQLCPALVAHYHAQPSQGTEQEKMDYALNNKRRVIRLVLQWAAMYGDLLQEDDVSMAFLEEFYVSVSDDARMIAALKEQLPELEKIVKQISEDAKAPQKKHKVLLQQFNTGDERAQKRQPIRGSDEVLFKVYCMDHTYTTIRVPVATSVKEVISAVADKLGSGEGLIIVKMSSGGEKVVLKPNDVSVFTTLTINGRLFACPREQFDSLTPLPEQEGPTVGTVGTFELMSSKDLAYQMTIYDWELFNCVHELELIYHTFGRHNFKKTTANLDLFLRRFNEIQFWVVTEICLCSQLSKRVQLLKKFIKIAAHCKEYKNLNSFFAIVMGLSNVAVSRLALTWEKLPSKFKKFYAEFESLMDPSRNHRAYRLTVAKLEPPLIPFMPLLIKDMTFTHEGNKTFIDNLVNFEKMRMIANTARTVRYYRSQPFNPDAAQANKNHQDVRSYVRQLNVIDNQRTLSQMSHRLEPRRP

Potency, inactive:
N#C/C(C(=O)N1CCOCC1)=C1/SC(Cc2ccc(F)cc2)C(=O)N1c1ccccc1 (centres undefined), COc1ccccc1C(CNC(=O)c1ccc(C)c(S(=O)(=O)N2CCCCC2)c1)N(C)C (centres undefined), O=C(NCc1ccccc1)C1CNCC(C(=O)NCc2ccccc2)C1 (centres undefined), CCc1c(C)nc2c(OC)cccc2c1Cl, Cc1cccc(N2CCN(C(=O)c3cnn4c(C(F)F)cc(-c5ccccc5)nc34)CC2)c1C, O=C1NC2(CCCCC2)N=C1c1ccccc1, C/C(=N\N(C)C)c1ccc(OCCOc2ccc([N+](=O)[O-])cc2)cc1, Cc1cccc(C)c1NC1=NC(=S)N(c2ccc(N(C)C)cc2)C1(C)C, O=C1N[C@H](Cc2ccccc2)C(=O)N[C@H]1Cc1cn(S(=O)(=O)c2ccccc2)c2ccccc12, N#C[C@]1(S(=O)(=O)c2ccccc2)C[C@@H]2ON=C(c3cccc(Br)c3)[C@@H]2C1, CC1(C(=O)NCc2ccccc2)CSCC(=O)N1CCCn1ccnc1 (centres undefined), Cc1c(Cl)c([N+](=O)[O-])nn1CC(=O)NCCCN1CCOCC1, CCOC(=O)[C@]12CCCC=C1N(Cc1ccc(Cl)cc1Cl)C(=O)[C@H](CC(=O)N1CCCCC1)C2, O=C(OC1CC2CC1[C@H]1CCCCN1C2=O)N1CCOCC1 (some centres undefined), CC1(C(=O)NS(=O)(=O)c2cccc(OC(F)F)c2)CCN1C(=O)COc1ccc(Cl)cc1 (centres undefined), COc1ccccc1C1CC(=O)n2c(nc(-c3ccccc3)c2-c2ccccc2)S1 (centres undefined), CC(C)(C)Cc1c(C2CCCCC2)nc2ccc(Br)cn12, Nc1nc(SCC(=O)NN(c2ccccc2)c2ccccc2)n[nH]1, CCc1ccc(Oc2nc([N+](=O)[O-])nn2C)cc1, COC(=O)[C@@]12C[C@@H](CC(=O)NCCCCc3ccccc3)C(=O)N(CCc3ccc(OC)c(OC)c3)C1=CCC(C)(C)C2, COc1ccc(C(C)NC(=O)C23CC4CC(CC(C4)C2)C3)cc1 (centres undefined), COc1ccc(S(=O)(=O)N[C@@H]2C=C[C@@H](CC(=O)N3CCc4ccccc4C3)O[C@@H]2CO)cc1, Cc1ccc(Cc2c(-c3ccc(Cl)cc3)nc3c4ccccc4ccn23)cc1, CCCCCC1CCC(c2nnc(SCC(C)=O)o2)CC1 (centres undefined), COc1cccc(C2CC(c3cccs3)=NN2C(=O)CSC2=NCCS2)c1OC (centres undefined), Nc1[nH]c(C(=O)c2ccccc2)c(-c2ccc(Br)cc2)c1C(=O)NC1CC1, COc1ccc(C(=O)c2c(C)oc3cc([N+](=O)[O-])c(O)c([N+](=O)[O-])c23)cc1, CN[C@H]1C[C@H]2c3cc(Oc4ccccc4C)ccc3CCN2C(=O)[C@H]1[C@H](C)O, CCc1c(-c2ccc(F)cc2)ncn1Cc1cccc(-c2ccccc2)c1
